From PubChem BioAssay (NCI) come the findings set out here.

Where “and” joins values, the source holds several entries; their conditions need not be identical. Equal entries are not always repeated. Compounds without any hit were thinned out: in the full panel of roughly 83,000, 20% have a hit.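 For each line, cells grew in 96-well plates with the test compound present at a single concentration for 48 hours.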 Unmarked numbers belong to inactive results. Calls of active or inactive are those of the source. How the source made its calls: active means growth percent below 10; inactive means the rest.

The test system of the experiment is MDA-MB-468 breast. Briefly: NCI-60 one-dose screen, 48 h (100 = growth as untreated, 0 = no growth, -100 = all killed). As to conditions: 10 µM unless noted.
`c1ccc2c(c1)ncn2-c1nc2ccccc2n2c1nc1ccccc12`: the growth was -40.5% (active). As for `Cc1[nH]c(=S)[nH]c(=O)c1C`, the figure is 112%. Regarding `CCCCCCCCCCCCCCCC[N+]1(CC)CCCC1`, the growth was -35.7% (active). As for `CCNC(=O)Oc1ccc(/C(=C(/C)c2ccc(Cl)cc2)c2ccc(OCCN3CCCCCC3)cc2)cc1`, the figure is 4.44% (active). As to `COC(=O)/C=C1\SC(=Nc2cccc(OC)c2)N(CCc2c[nH]c3ccccc23)C1=O`, the growth is 64%. Turning to `Cn1cnc([N+](=O)[O-])c1Sc1nnc(-c2ccccc2)c(-c2ccccc2)n1`, the growth is 64.8%. Then `CC(C)(C)OC(=O)NCCc1ccc(N)cc1`, with 94.3%; and `CCOc1ccc(NC(=O)c2cc(OC)c(OC)c(OC)c2)cc1`, with 8.51% (active); and `COc1ccc(Nc2nc(N)nc3c2CCN(Cc2ccc(OC)cc2OC)C3=O)cc1`, with 95.6%. Then `CCOc1ccc(/C=C\C(=O)O)cc1`, with 121%; and `COc1c(C)c(C)c(OC)c2c1[nH]c(=O)c1c3cccnc3cn21`, with 114%. For `N=c1sc(Cc2ccc(Cl)cc2)cn1CC(=O)c1ccc(F)cc1`, the growth was 84.7%.

Turning to `Cc1[nH]c(N=Nc2ccccc2)nc1N=Nc1ccccc1`, the growth is 24.1%.

Turning to `COC(=O)C(Cc1ccccc1)NS(=O)(=O)/N=C1\NC(=O)NC1=C(Cl)Cl` (stereo not given), the growth is 16.3%. Then `CC(C)OC(=O)N1CCOCC1`, with 97.2%; and `CCOC(=O)c1nn(-c2ccccc2)c(=O)c2c(N)c(C#N)c(-c3cccs3)cc12`, with 69.9%. Turning to `COc1ccc2c(c1)C=C1CSCC3=Cc4cc(OC)ccc4OC13O2`, the growth is 21.3%. On to `Cc1ccc(NC(=O)NC2CCCCC2)cc1`, for which the growth is 93.5%. `O=S(=O)(NCl)c1ccccc1`: the growth was 108%. On to `CC(C)(C)n1cc(-c2ccnc(NCCCNS(=O)(=O)c3ccc(Br)cc3)c2)c(-c2cccc(O)c2)n1`, for which the growth is 3.51% (active). As for `COc1ccc(NC(=O)CSc2nc(-c3ccc(OC)c(OC)c3)cc(-c3cc(OC)c(OC)c(OC)c3)n2)cc1`, the growth was 110%. Take `OC1(c2ccc(Cl)c(C(F)(F)F)c2)CCN(CCCC(c2ccc(F)cc2)c2ccc(F)cc2)CC1`: the growth was -86% (active). In the case of `COc1ccc(-c2nnc(SC/C(=N\O)c3ccccc3)o2)cc1`, the growth was 97%. As for `O=C(CN1CCN(c2cc3c(cc2F)c(=O)c(C(=O)O)cn3C2CC2)CC1)Nc1ccc(Cl)cc1`, the figure is 86% and 91.1%; as for `O=C(CSc1nnc(-c2cccs2)n1-c1ccccc1)Nc1ccccc1F`, 67.1%. Regarding `CCCCCCc1cc(N=Nc2ccc(S(=O)(=O)Nc3cc(C)nc(C)n3)cc2)c(O)cc1O`, the growth was 102%. As for `C/C=C/[C@@H]1C=C[C@@H]2C[C@H](C)CC[C@H]2[C@]1(C)/C(O)=C1/C(=O)[C@H](CO)N(C)C1=O`, the figure is 65.5%; as for `C=CCOC(=O)C1=C(C)N(CC)C(=O)N(CC)C1c1c(Cl)n(C)c2ccccc12` (stereo not given), 98.2%.

As to `CCCc1cc(C(N)=S)ccn1`, the growth was 102%.

Consider `CCCCCCCCCCN(CCCCCCCCCC)CC(=O)c1ccc2cc(Br)c3ccccc3c2c1`, for which the growth is 100%. Then `N#C/C(=C\c1cccc2cnccc12)n1nnc2cccc(F)c21`, with 31.9%. As for `O=C(c1ccc2ncc(-c3nc(NC4CC4)ncc3F)n2c1)N1CCOCC1`, the figure is 32.8%; as for `COc1ccc(C2C3=C(COC3=O)N(CCO)c3cc4c(cc32)OCCO4)cc1` (stereo not given), 32.9%; as for `COC(=O)C(C(=O)OC)C(Br)C(Br)C(Br)c1ccccc1` (stereo not given), 36.7%.

In the case of `CCN(CC)CCCCNc1ccc(NCCCCN(CC)CC)c2c1C(=O)c1ccccc1C2=O`, the growth is 106%.

As to `O=C(c1nc2ccccc2[nH]1)C1C(c2ccc(F)cc2)C2CC3CCCCC3N2[C@@]12C(=O)Nc1ccc(Cl)cc12` (stereo not given in full), the growth is 41.6%. As to `Cc1ccc(-c2nc(C#N)c(S(=O)(=O)n3nc(-c4ccccc4)cc3N)o2)cc1`, the growth was 63.1%. Then `O=[N+]([O-])c1cccc(C2CC(c3ccccc3)=Nc3ccccc3S2)c1` (stereo not given), with 86.4%; and `O=c1c2sc3ncc(Br)cc3c2ncn1-c1cccc(Cl)c1`, with 89.8%; and `O=C1Nc2ccccc2/C1=C\c1cccc(/C=C2/C(=O)Nc3ccccc32)n1`, with -33.2% (active).
